Screening results from PubChem BioAssay.
Sm TGR inh: blocks Schistosoma mansoni thioredoxin glutathione reductase; AID 485364; Potency, µM (series often up to 114 µM), for inactives: at the highest dose activity change, negative = inhibition, actives largely listed as inhibitors; Q962Y6; purified TGR, DTNB reduction, TNB absorbance 405 nm; 360,000 compounds, 3% hits; also: nearly all actives have a fitted effect of over 60% in size
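TGR 20 nM + NADPH 100 uM (dispensed conc.), cpd preinc 15 min RT; start with NADPH (500 uM addition) then DTNB (15 mM addition). Kinetic TNB absorbance, 405 nm filter. Four-parameter Hill fit across titration.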
Giardia FBPA inh: blocks Giardia fructose-bisphosphate aldolase activity; A8B2U2; purified Giardia FBPA; Potency, µM (top dose mostly 59.6 µM), for the others: top-dose activity, negative = inhibition, most hits filed as inhibitors; 290,000 compounds, 0.71% hits; AID 2451; also: nearly all actives have a fitted effect of over 55% in size
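40 nM FBPA preincubated 10 min at RT with compound (up to 57.5 uM final), then substrate plus GAPDH/TPI/NAD/arsenate coupling and diaphorase/resazurin added. Fluorescence read after 20 min at RT, 525/598 nm.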
TbPYK inhibitor: T. brucei pyruvate kinase inhibition; TbPYK enzyme, Kinase-Glo Plus ATP luminescence, 45 min; Potency, µM (titrated, usually from 76.8 µM), without a hit: at the top dose activity, negative = inhibition, most hits filed as inhibitors; 410,000 compounds, 0.12% hits; also: nearly all actives have a fitted effect of over 50% in size
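Assay buffer: 50 mM TEA pH 7.2, 100 mM KCl, 10 mM MgCl2, 0.05% BSA, 0.01% Tween-20. Pyruvate kinase from T. brucei plus substrate met compound, then ADP (130 uM final). Luminescence was read post 45 min RT.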
LmPK inh: inhibitors of Leishmania mexicana pyruvate kinase. 290,000 compounds, 0.37% hits. Potency, µM (doses to about 57.5 µM), inactives show at the top dose activity change, negative = inhibition, usual class: inhibitors. purified LmPK, Kinase-Glo ATP luminescence, 1 h
Target sequence (Q27686 whole entry, looked up): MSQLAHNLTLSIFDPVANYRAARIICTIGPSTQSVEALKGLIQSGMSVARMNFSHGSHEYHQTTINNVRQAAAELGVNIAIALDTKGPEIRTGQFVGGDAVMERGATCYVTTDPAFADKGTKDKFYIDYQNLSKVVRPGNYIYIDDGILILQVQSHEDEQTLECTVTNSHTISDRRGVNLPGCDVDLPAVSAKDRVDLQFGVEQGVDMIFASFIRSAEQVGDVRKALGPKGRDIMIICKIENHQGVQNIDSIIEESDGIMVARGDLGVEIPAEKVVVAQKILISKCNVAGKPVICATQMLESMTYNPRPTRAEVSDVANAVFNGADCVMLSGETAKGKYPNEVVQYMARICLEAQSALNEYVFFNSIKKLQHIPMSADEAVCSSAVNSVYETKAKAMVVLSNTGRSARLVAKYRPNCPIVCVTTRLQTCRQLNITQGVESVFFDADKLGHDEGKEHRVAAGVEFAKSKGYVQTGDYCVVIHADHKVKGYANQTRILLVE
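ATP generated from ADP (0.1 mM) and PEP (0.5 mM) by 0.1 nM LmPK over 1 h at room temperature (pH 7.2 imidazole buffer) was detected by coupled luciferase luminescence. Values were normalized to uninhibited and no-enzyme wells.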
RE007 growth inh: less growth of the S. pombe RE007 Vpr strain. S. pombe RE007 Vpr strain, BacTiter-Glo ATP luminescence, 24 h. AID 651644. Potency, µM (highest dose often 92.2 µM), inactives show at the highest dose activity change, negative = less growth, most hits filed as inhibitors. 360,000 compounds, 0.21% hits; active = well fitted falling curve with a large enough effect; inconclusive = small, poorly fitted or top-dose-only effect; inactive = no such curve, though single readings can be large or run the other way; also: nearly all actives have a fitted effect of over 50% in size
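Fission yeast strain RE007, carrying one chromosomally integrated HIV-1 vpr copy, was seeded at OD 0.01 in PMG+AL medium with 23 nL pinned compound. After 24 h at 30 °C and 99% humidity, viability was read by BacTiter-Glo luminescence.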
An asterisk follows results filed as active; ? = inconclusive; nt = no result shown; ! = not active in a repeat; [ ] = another dose, or the depositor's remark. An excerpt weighted towards active compounds, which were near 3.3% of everything screened. Unless noted, calls follow the shape of the dose curve; as a rule, active = well fitted curve in the direction sought with a large enough effect; inconclusive = small, poorly fitted or top-dose-only effect, or another doubt; inactive = no such curve, though single readings can be large; an effect the other way counts as inactive or inconclusive. % is scaled to controls: 0 for no effect and ±100 for the full control effect; potency is read from the fitted curve at half-maximal effect.

SMILES	Sm TGR inh	Giardia FBPA inh	TbPYK inhibitor	LmPK inh	RE007 growth inh
CCc1nnc(NS(=O)(=O)c2ccc(NC(=O)c3ccc(Br)cc3)cc2)s1	-6%	-18%	-1%	2%	8%
CCNCc1cc(OCC)c(OCC(=O)NCCc2ccccc2)cc1Cl	4%	12%	0%	-5%	-15%
CCOc1ccc(C(C)=O)cc1COc1cccnc1[N+](=O)[O-]	35µM*	-4%	-7%	-2%	-17%
Cc1[nH]c2ccccc2c1/C=N/Nc1nc(N2CCCCC2)nc(N2CCCCC2)n1	-2%	-4%	0%	1%	0%
Cc1c(C(=O)N2CCCCC2)c(S(=O)(=O)N2CCN(c3ccc(Cl)cc3)CC2)c(C)n1C	9%	2%	4%	3%	-10%
CCCCn1c(SCC(=O)Nc2nnc(C)s2)nnc1-c1ccncc1	0%	0%	1%	-6%	4%
O=C(N/N=C\C=C\c1ccco1)c1cncc(Br)c1	18µM*	?	-1%	6%	3%
Cc1ccc(N(Cc2ccccc2)C(=O)c2cc(S(=O)(=O)N3CCOCC3)ccc2C)cc1	0%	nt	1%	nt	2%
O=C(O)c1ccc(NC2CC(=O)N(Cc3ccccc3)C2=O)cc1 (configuration not stated)	28µM*	1%	3%	0%	-4%
c1ccc(CNc2ccc3ccccc3n2)nc1	2%	7%	-7%	18µM*	-10%
Cc1sc2nc(C)n(/N=C/N(C)C)c(=O)c2c1C	9%	12%	2%	-3%	3%
C[n+]1cc2c3c(ccc2c2ccc4cc5c(cc4c21)OCO5)OCO3	nt	6.3µM*!	-15%	nt	nt
O=C(O)CCC/C=C\CC1C2CCC(O2)C1CNNC(=O)Nc1ccccc1 (configuration not stated)	nt	1%	nt	nt	nt
C=C1C(=O)OC2C[C@@]3(C)CCCC(=C)[C@@H]3CC12 (some centres not stated)	nt	11%	nt	nt	nt
C/C(=C\c1ccc2c(c1)OCO2)C1Nc2cccc3cccc(c23)N1	20µM*	nt	-10%	nt	nt
COc1ccccc1/C=C/C=N/n1c(-c2n[nH]c3c2CCC3)n[nH]c1=S	4%	-11%	?	-3%	7%
CN(C)S(=O)(=O)c1cccc(C(=O)N2CCN(Cc3ccccc3)CC2)c1	-34%	1%	-3%	0%	8%
Cc1cc(O)c(C(c2ccccc2)N2CCN(c3ccc(F)cc3)CC2)c(=O)n1Cc1ccco1 (configuration not stated)	3.5µM*	nt	3%	nt	nt
O=C(/C=C/c1ccccc1)c1ccccn1	?	-21%	?	14µM*	35µM*
COc1cc(CN(C(=O)c2cccc(Cl)c2)c2ccccn2)cc(OC)c1OC	-9%	nt	0%	nt	nt
Cn1nc(-c2ccc(N3CCOCC3)c(NS(=O)(=O)c3ccc(Cl)cc3)c2)c2ccccc2c1=O	0%	-14%	3%	-8%	0%
COc1ccc(OC)c(N2Cc3cc(C)c(C)cc3C2)c1	45µM*	?	-26%	-4%	-1%
Cc1ccc2sc(N(Cc3cccnc3)C(=O)Cc3ccccc3)nc2c1C	5%	nt	10%[15.4 µM]	nt	nt
CCCNC(=O)c1onc(CSc2cccc(OC)c2)c1C(=O)NCCC	8%	2%	2%	3%	-13%
O=C(NC(=S)Nc1ccccc1N1CCCCC1)c1ccco1	1%	0%	-3%	1%	17%
SMILES	Sm TGR inh	Giardia FBPA inh	TbPYK inhibitor	LmPK inh	RE007 growth inh
CC(O)c1nc2ccccc2n1CCCc1ccccc1 (configuration not stated)	-16%	-2%	-1%	-2%	-16%
OC(c1ccccn1)c1c[nH]c2ccccc12 (configuration not stated)	22µM*	0%	-7%	-1%	-15%
Cc1oc(C)c2c(=O)ccc3c(c12)OC(N)=C(C#N)C3c1ccc(F)cc1 (configuration not stated)	18µM*	5.6µM*	-15%	8%	8%
CCc1ccccc1NC(=O)CCS(=O)(=O)c1ccc(OC)cc1	14µM*	-8%	-12%	8%	-13%
C/C(=C\c1ccccc1F)C1Nc2cccc3cccc(c23)N1	?	nt	-6%	nt	nt
COCC(=O)N1CCCC(C(=O)c2ccc(-c3ccccc3)cc2)C1 (configuration not stated)	28µM*	6%	-2%	-8%	-1%
COCCN1C(=O)C(=O)/C(=C(/O)c2ccc(S(=O)(=O)N3CCOCC3)cc2)C1c1cccc(O)c1 (configuration not stated)	4%	16%	3%	-4%	7%
COc1ccc(CNc2nc3ccccc3c3nc(-c4ccccc4)nn23)cc1	11%	nt	-1%	nt	nt
CCOc1ccc(S(=O)(=O)Nc2ccc(F)cc2)c(C)c1C	-1%	-7%	-1%	0%	?
Cc1sc(NC(=S)NC(=O)c2ccco2)c(C#N)c1C	4µM*	?	6%	-1%	8%
COc1ccccc1-c1nnc(NC(=O)CCS(=O)(=O)c2ccc(F)cc2)o1	nt	nt	-2%	nt	-3%
CC(CCc1ccccc1)NC(=O)c1ccc2nc(N3CCOCC3)sc2c1 (configuration not stated)	-1%	5%	-5%	-3%	-13%
Cc1ccc(-c2cc(C(F)F)nc(NCC3CCCO3)n2)cc1 (configuration not stated)	-6%	0%	-16%	2%	20µM*
COc1ccc(CNC(=O)CCS(=O)(=O)c2cccc3nonc23)cc1	13µM*	-11%	-6%	1%	-9%
CN(CCOc1ccc(Cl)cc1)C(=O)c1cc(-c2ccco2)nc2ccccc12	11µM*	nt	0%	nt	6%
COc1ccc(OC)c(NC(=O)N2CC3CCCN3c3ccccc32)c1 (configuration not stated)	-2%	nt	-3%	nt	nt
NC(=O)c1ccccc1NC(=O)/C=C/c1cccc(Cl)c1	12%	0%	nt	0%	-12%[3.69 µM]
Cc1ccccc1C1=CCN(c2ncc(NC(=O)c3ccc(Cl)cc3)cc2C(=O)O)CC1	40µM*	nt	5%	nt	nt
Cc1ccc(-c2nc3ncccn3c2Nc2ccc3c(c2)OCCO3)o1	50µM*	7%	2%	-4%	10%
CN=c1scc(C)n1/N=C/c1ccc(O)cc1	-7%	0%	-6%	2%	-8%
O=C(O)C=C(Br)Br	50µM*	26%	3%	-5%	2%
NC(=O)c1sc2nc(-c3ccco3)ccc2c1N	?	-20%	-16%	-6%	-1%
CCCS(=O)(=O)c1nc(S(=O)(=O)c2ccc(C)cc2)c(N2CC(C)OC(C)C2)s1 (configuration not stated)	18µM*	nt	-10%	-3%	-8%
Cc1ccc(CNC(=O)c2cn(C)c(=O)c3c2c2ccccc2n3C)o1	22µM*	-21%	-27%	2%	-5%
Oc1ccc(C2Nc3cccc4cccc(c34)N2)c(O)c1	50µM*	-14%	-5%	-2%	-22%
COC(=O)Cn1cc(/C=N/NC(=O)c2ccc(C#N)cc2F)c2ccccc21	9%	3%	-2%	-1%	-8%
COc1ccc(CC(=O)Nc2sc3c(c2C(N)=O)CCCC3)cc1	-15%	13%	3%	2%	1%
